From PMC5540273 (PLoS ONE, 2017)

How the values were obtained:
Settings in all cases: concentration: 1 μM,replicates: in singlicate; n = 1
[1] = test system: T1, ASK2
T1 construct: gene MAP3K6

[2] = test system: AURKA
[3] = test system: AURKB
[4] = test system: AURKC
[5] = test system: AXL
[6] = test system: T2, BIKE
T2 construct: gene BMP2K

[7] = test system: BLK
[8] = test system: BMPR1A
[9] = test system: BMPR1B
[10] = test system: BMPR2
[11] = test system: BMX
[12] = test system: BRAF
[13] = test system: T3, BRK
T3 construct: gene PTK6

[14] = test system: BRSK1
[15] = test system: BRSK2
[16] = test system: BTK
[17] = test system: BUB1
[18] = test system: CAMK1B
[19] = test system: CAMK1D
[20] = test system: CAMK1G
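Note: KINOMEscan kinase panel screen.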

| SMILES | %Inh [1] [%] | %Inh [2] [%] | %Inh [3] [%] | %Inh [4] [%] | %Inh [5] [%] | %Inh [6] [%] | %Inh [7] [%] | %Inh [8] [%] | %Inh [9] [%] | %Inh [10] [%] | %Inh [11] [%] | %Inh [12] [%] | %Inh [13] [%] | %Inh [14] [%] | %Inh [15] [%] | %Inh [16] [%] | %Inh [17] [%] | %Inh [18] [%] | %Inh [19] [%] | %Inh [20] [%] |
| --- | --- | --- | --- | --- | --- | --- | --- | --- | --- | --- | --- | --- | --- | --- | --- | --- | --- | --- | --- | --- |
| CC(C(=O)NC1CCN(c2ccnc(Nc3ccc(F)cc3)n2)C1)c1ccc(Cl)cc1 (stereo not drawn) [GSK1379713] | 0 | 0 | 36 | 47 | 11 | 16 | 32 | 0 | 0 | 0 | 0 | 0 | 0 | 5 | 0 | 0 | 18 | 37 | 8 | 13 |
| Cc1ccn2nc(-c3ccc(F)cc3)c(-c3ccncc3)c2c1.Cl [GW457859] | 0 | 10 | 0 | 8 | 3 | 17 | 26 | 0 | 0 | 3 | 8 | 49 | 0 | 0 | 0 | 22 | 87 | 30 | 1 | 0 |
| NC(=O)Nc1sc(-c2ccc(F)cc2)cc1C(N)=O [GW789449] | 0 | 55 | 83 | 85 | 40 | 98.2 | 46 | 6 | 11 | 78 | 0 | 8 | 0 | 2 | 0 | 62 | 20 | 34 | 43 | 0 |
| CN(c1ccccc1CNc1nc(Nc2ccc3c(c2)CC(=O)N3)ncc1C(F)(F)F)S(C)(=O)=O | 0 | 97.2 | 98.7 | 84 | 92.4 | 56 | 64 | 12 | 0 | 0 | 39 | 0 | 0 | 14 | 36 | 0 | 0 | 0 | 0 | 0 |
| C[C@@H]1CCN(C(=O)N2CCCC2)C[C@@H]1N(C)c1ncnc2[nH]ccc12 | 0 | 57 | 31 | 6 | 7 | 25 | 0 | 0 | 13 | 20 | 1 | 11 | 0 | 0 | 5 | 1 | 25 | 18 | 8 | 5 |
| CNC(=O)c1ccccc1Nc1nc(Nc2cccc(CS(C)(=O)=O)c2)ncc1C.O=CO [GSK1520489] | 13 | 100 | 99.9 | 96.8 | 100 | 99.2 | 99.6 | 0 | 99.9 | 99.3 | 97.2 | 59 | 99.7 | 65 | 79 | 95.4 | 88 | 14 | 40 | 29 |
| CCCC(=O)Nc1n[nH]c2ncccc12 [SB-601436] | 0 | 0 | 18 | 0 | 18 | 9 | 19 | 0 | 0 | 17 | 28 | 7 | 0 | 0 | 0 | 0 | 0 | 0 | 3 | 0 |
| O=C(NOCC1CC1)c1cc(Br)c(F)c(F)c1Nc1ccc(I)cc1Cl | 0 | 0 | 1 | 0 | 2 | 0 | 0 | 0 | 0 | 0 | 0 | 0 | 0 | 0 | 0 | 0 | 0 | 0 | 0 | 0 |
| Cl.Nc1n[nH]c2cc(-c3ccccn3)ccc12 [GSK2189892] | 0 | 0 | 8 | 0 | 0 | 32 | 22 | 0 | 0 | 0 | 12 | 0 | 32 | 0 | 0 | 0 | 0 | 0 | 25 | 0 |
